Laboratory results taken from ChEMBL document CHEMBL1961873, “Compounds: GSK PKIS; Assays: Nanosyn kinase panel” (2012).

What was measured:
[1] = target: T1, Serine/threonine-protein kinase D2 (Homo sapiens) (UniProt Q9BZL6); details: at 1 µM;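 note: mean value of PRKD2 inhibition, from the GSK PKIS screening panel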
T1 sequence (whole entry): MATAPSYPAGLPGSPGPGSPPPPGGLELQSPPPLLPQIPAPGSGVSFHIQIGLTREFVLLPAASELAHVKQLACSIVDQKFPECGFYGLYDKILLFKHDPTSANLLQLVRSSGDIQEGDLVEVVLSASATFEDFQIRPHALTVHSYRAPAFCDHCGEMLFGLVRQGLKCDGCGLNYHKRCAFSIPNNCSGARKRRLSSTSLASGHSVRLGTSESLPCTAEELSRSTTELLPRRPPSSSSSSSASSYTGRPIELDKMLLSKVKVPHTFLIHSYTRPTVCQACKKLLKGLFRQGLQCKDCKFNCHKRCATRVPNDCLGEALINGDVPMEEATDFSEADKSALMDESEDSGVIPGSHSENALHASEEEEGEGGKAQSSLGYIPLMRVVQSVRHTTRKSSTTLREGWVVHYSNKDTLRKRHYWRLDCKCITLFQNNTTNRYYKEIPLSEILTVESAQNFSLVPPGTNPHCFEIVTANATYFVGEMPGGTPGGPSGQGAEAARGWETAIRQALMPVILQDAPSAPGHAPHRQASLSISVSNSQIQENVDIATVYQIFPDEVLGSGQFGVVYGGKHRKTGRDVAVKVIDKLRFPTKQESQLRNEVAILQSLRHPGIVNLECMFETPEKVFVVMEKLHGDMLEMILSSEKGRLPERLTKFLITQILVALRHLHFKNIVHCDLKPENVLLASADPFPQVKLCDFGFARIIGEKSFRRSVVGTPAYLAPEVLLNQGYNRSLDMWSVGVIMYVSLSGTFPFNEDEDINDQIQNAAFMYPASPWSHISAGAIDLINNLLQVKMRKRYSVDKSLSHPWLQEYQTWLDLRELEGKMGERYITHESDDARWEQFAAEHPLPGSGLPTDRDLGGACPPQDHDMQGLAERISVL

[2] = target: T2, Serine/threonine-protein kinase D3 (Homo sapiens) (UniProt O94806); details: at 0.1 µM
T2 sequence (whole entry): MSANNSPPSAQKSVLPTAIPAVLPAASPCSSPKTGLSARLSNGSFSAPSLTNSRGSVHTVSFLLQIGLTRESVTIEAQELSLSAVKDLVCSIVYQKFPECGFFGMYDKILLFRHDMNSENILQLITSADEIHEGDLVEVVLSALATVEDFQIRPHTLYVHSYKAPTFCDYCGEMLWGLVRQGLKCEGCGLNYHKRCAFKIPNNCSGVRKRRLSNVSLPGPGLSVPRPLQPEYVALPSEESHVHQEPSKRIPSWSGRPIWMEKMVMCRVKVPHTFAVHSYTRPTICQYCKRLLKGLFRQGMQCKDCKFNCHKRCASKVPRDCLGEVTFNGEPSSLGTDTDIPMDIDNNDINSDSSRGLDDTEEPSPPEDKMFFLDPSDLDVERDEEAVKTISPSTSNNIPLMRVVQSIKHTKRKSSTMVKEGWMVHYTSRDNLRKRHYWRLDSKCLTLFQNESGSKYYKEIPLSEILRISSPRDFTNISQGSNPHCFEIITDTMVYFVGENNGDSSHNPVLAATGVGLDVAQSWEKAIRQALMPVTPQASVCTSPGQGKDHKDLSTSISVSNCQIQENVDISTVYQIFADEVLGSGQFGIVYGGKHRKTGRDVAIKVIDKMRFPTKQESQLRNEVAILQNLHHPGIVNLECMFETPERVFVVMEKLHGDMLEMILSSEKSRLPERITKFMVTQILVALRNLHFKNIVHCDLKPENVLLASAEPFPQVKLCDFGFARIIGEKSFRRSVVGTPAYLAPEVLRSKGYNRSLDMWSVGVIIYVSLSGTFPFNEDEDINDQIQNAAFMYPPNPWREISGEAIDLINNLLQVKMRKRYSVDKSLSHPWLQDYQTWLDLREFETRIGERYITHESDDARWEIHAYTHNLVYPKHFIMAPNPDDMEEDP

[3] = target: T2, Serine/threonine-protein kinase D3 (Homo sapiens); details: at 1 µM
[4] = target: T3, cGMP-dependent protein kinase 1 (Homo sapiens) (UniProt Q13976); details: at 0.1 µM
T3 sequence (whole entry): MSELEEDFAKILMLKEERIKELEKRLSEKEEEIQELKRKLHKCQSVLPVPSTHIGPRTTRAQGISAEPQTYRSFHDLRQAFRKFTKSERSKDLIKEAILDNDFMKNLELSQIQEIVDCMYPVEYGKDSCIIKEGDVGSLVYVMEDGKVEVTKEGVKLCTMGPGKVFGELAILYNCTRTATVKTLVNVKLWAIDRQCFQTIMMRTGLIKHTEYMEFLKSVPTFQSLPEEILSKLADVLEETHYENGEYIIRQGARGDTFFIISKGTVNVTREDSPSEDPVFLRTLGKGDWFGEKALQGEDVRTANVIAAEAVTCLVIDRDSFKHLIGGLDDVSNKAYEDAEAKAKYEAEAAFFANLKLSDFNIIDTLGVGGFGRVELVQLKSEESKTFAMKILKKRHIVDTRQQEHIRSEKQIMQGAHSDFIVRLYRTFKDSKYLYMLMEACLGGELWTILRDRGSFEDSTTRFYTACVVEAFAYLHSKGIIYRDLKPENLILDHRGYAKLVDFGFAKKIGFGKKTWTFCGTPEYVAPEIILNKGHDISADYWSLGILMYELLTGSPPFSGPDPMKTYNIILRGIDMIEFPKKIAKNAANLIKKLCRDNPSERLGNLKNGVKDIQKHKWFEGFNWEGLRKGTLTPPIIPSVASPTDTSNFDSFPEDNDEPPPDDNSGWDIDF

[5] = target: T3, cGMP-dependent protein kinase 1 (Homo sapiens); details: at 1 µM
[6] = target: T4, cGMP-dependent protein kinase 2 (Homo sapiens) (UniProt Q13237); details: at 0.1 µM
T4 sequence (whole entry): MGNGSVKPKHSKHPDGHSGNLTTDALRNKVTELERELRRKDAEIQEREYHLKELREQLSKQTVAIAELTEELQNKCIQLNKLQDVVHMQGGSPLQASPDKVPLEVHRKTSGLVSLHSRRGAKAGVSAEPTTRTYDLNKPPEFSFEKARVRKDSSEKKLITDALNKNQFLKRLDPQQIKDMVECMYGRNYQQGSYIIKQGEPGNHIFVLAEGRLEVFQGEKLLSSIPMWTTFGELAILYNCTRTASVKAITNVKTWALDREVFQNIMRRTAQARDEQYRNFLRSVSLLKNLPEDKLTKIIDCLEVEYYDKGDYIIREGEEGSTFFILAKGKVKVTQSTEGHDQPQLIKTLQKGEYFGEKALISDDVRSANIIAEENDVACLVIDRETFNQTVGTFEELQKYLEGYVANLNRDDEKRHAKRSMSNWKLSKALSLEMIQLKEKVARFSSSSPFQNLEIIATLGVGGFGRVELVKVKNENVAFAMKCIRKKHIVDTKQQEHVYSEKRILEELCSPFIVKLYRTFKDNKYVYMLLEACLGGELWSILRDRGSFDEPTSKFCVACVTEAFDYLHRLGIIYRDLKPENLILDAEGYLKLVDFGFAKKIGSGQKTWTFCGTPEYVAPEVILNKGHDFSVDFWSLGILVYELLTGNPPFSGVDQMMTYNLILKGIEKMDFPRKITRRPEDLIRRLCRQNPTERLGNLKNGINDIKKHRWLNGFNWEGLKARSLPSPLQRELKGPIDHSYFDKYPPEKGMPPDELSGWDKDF

[7] = target: T4, cGMP-dependent protein kinase 2 (Homo sapiens); details: at 1 µM
[8] = target: T5, cAMP-dependent protein kinase catalytic subunit PRKX (Homo sapiens) (UniProt P51817); details: at 0.1 µM
T5 sequence (whole entry): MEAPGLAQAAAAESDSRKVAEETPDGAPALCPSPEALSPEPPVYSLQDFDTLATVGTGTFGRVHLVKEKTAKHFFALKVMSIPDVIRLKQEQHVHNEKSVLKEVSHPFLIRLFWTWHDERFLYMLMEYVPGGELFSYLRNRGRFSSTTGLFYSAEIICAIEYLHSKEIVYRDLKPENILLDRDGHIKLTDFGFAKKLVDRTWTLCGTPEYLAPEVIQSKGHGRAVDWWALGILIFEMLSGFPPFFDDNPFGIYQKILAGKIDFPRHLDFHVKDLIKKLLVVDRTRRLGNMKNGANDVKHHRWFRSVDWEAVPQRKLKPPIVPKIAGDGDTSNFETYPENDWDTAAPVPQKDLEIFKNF

[9] = target: T5, cAMP-dependent protein kinase catalytic subunit PRKX (Homo sapiens); details: at 1 µM
[10] = target: Rho-associated protein kinase 1 (Homo sapiens) (UniProt Q13464); details: at 0.1 µM
[11] = target: Rho-associated protein kinase 1 (Homo sapiens) (UniProt Q13464); details: at 1 µM
[12] = target: Rho-associated protein kinase 2 (Homo sapiens) (UniProt O75116); details: at 0.1 µM
[13] = target: Rho-associated protein kinase 2 (Homo sapiens) (UniProt O75116); details: at 1 µM
[14] = target: Ribosomal protein S6 kinase alpha-1 (Homo sapiens) (UniProt Q15418); details: at 0.1 µM
[15] = target: Ribosomal protein S6 kinase alpha-1 (Homo sapiens) (UniProt Q15418); details: at 1 µM
[16] = target: Ribosomal protein S6 kinase alpha-3 (Homo sapiens) (UniProt P51812); details: at 0.1 µM
[17] = target: Ribosomal protein S6 kinase alpha-3 (Homo sapiens) (UniProt P51812); details: at 1 µM
[18] = target: Ribosomal protein S6 kinase alpha-2 (Homo sapiens) (UniProt Q15349); details: at 0.1 µM
[19] = target: Ribosomal protein S6 kinase alpha-2 (Homo sapiens) (UniProt Q15349); details: at 1 µM
[20] = target: Ribosomal protein S6 kinase alpha-6 (Homo sapiens) (UniProt Q9UK32); details: at 0.1 µM;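 note: reported value is the mean inhibition of RSK4, from the GSK PKIS kinase inhibitor screen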
Sequence of Ribosomal protein S6 kinase alpha-6 (Homo sapiens) (Q9UK32 whole entry): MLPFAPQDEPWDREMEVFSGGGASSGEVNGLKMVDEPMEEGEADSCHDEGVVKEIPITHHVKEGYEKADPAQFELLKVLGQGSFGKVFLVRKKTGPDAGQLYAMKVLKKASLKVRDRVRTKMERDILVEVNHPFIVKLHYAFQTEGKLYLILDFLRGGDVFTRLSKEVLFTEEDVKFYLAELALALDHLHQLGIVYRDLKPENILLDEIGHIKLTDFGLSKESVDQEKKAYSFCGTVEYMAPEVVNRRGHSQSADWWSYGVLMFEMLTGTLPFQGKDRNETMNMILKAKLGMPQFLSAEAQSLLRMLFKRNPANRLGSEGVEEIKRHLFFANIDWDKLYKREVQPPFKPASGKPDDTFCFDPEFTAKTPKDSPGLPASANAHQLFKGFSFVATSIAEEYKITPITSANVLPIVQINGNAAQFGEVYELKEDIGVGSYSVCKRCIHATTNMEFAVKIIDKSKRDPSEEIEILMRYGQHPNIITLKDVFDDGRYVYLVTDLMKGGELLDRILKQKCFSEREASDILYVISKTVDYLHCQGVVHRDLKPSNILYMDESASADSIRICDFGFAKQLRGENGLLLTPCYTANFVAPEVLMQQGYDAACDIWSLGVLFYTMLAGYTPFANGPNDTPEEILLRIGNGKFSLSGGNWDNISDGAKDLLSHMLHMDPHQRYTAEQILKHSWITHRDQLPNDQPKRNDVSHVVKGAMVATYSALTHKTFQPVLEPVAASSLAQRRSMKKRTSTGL

Sequence of Ribosomal protein S6 kinase alpha-2 (Homo sapiens) (Q15349 whole entry): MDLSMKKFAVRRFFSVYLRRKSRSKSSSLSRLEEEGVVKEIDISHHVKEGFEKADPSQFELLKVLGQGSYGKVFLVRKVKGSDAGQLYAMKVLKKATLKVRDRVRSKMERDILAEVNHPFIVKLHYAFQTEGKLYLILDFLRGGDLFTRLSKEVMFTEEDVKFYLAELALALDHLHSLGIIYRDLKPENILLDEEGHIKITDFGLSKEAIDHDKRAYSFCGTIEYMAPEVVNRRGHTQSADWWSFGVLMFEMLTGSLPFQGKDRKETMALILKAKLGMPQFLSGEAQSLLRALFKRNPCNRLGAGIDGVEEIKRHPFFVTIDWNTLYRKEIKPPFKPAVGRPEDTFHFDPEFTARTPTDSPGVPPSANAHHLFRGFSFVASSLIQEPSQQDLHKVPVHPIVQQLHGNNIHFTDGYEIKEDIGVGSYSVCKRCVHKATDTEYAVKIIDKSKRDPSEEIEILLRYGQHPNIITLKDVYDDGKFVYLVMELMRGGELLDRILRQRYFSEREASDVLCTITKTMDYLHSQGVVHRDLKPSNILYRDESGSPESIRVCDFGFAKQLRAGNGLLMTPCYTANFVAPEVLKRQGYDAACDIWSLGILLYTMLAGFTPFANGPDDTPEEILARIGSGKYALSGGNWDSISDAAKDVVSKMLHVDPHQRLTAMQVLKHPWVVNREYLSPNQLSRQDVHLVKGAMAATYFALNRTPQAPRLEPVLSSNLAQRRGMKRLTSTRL
Sequence of Rho-associated protein kinase 1 (Homo sapiens) (Q13464 2-1354 limits assumed): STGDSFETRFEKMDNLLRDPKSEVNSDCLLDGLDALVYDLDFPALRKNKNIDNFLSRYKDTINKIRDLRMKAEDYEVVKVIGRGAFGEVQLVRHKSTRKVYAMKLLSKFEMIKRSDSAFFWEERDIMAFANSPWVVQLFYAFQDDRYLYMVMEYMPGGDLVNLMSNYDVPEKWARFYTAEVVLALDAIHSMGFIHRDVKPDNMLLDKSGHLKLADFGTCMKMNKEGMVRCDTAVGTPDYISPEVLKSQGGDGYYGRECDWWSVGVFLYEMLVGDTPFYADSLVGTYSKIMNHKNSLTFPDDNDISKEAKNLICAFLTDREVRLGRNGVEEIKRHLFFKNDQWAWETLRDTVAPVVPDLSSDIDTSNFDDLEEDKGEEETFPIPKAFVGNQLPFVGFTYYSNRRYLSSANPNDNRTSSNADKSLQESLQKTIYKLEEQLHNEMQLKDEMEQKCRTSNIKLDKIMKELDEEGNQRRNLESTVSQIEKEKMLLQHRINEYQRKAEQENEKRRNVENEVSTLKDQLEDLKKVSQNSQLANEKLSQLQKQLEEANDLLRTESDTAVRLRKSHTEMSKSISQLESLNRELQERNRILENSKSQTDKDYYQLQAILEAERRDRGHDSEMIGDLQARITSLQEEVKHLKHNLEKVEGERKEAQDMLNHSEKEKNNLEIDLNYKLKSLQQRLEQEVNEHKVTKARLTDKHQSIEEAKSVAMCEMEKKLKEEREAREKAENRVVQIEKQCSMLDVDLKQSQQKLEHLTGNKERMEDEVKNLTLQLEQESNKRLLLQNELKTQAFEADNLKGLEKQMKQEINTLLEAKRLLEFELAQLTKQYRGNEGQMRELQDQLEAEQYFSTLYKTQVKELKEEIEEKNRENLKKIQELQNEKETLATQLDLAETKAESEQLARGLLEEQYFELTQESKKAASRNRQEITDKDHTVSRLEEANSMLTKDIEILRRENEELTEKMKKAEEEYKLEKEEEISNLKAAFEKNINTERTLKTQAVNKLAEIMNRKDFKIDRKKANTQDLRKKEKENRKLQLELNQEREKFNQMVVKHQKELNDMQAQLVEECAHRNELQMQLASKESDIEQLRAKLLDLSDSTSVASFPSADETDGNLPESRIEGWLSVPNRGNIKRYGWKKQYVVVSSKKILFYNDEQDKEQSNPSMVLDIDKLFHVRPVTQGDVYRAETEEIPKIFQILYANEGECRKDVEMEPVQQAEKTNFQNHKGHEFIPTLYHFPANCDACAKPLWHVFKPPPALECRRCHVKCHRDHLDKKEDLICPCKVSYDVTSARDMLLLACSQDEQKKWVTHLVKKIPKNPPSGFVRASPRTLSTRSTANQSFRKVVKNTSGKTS
Sequence of Ribosomal protein S6 kinase alpha-1 (Homo sapiens) (Q15418 whole entry): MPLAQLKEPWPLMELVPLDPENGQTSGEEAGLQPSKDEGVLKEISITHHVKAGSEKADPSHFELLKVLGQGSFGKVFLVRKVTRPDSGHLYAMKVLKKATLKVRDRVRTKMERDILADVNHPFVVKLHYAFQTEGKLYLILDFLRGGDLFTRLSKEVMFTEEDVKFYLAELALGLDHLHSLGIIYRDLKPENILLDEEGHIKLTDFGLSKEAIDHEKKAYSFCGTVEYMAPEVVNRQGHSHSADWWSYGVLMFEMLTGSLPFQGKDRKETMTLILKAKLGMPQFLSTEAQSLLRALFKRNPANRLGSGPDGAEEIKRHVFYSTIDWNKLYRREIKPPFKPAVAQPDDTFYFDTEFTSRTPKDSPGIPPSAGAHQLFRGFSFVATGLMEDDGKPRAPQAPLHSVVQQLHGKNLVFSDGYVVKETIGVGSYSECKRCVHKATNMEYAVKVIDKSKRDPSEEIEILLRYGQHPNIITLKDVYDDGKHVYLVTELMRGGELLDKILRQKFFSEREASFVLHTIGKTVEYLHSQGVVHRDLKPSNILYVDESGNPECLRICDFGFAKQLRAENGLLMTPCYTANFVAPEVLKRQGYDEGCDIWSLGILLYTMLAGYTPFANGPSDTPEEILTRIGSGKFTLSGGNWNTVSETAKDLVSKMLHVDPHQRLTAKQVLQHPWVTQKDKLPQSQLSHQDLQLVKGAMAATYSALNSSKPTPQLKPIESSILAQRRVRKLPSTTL
Sequence of Rho-associated protein kinase 2 (Homo sapiens) (O75116 whole entry, looked up): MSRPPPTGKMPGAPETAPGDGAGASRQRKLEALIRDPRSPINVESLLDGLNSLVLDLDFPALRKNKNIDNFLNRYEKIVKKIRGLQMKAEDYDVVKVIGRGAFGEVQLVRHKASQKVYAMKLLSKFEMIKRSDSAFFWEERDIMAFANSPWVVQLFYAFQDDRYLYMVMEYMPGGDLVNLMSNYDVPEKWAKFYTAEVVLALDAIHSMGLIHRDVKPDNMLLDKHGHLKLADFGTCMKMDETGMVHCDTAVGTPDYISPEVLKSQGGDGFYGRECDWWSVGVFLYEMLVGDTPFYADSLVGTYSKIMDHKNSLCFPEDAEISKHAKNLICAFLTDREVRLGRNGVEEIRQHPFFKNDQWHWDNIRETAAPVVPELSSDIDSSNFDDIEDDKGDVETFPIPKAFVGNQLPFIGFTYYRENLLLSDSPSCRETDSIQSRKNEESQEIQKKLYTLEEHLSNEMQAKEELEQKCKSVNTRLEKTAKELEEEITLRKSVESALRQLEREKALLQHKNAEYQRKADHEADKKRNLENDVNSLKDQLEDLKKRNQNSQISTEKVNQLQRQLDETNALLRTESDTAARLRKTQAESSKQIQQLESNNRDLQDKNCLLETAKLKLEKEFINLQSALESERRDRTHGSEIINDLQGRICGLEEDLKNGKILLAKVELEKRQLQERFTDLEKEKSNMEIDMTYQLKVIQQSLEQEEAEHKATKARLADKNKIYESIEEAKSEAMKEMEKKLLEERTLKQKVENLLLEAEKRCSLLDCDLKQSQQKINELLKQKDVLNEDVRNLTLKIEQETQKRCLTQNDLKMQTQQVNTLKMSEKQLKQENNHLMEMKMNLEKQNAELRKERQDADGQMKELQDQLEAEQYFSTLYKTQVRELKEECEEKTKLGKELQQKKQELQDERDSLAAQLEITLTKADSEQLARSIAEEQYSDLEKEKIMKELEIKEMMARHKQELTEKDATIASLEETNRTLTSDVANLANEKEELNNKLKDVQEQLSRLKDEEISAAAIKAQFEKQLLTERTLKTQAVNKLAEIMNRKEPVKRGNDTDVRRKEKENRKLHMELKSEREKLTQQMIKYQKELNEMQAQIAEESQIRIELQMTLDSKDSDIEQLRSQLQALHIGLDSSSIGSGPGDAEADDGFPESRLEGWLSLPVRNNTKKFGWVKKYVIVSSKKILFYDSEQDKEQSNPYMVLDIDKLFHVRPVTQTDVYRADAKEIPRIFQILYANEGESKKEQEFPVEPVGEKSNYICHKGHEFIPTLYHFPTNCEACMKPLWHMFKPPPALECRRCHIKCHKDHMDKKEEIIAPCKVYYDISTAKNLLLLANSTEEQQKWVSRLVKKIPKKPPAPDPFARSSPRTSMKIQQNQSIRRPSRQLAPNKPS

Structure (SMILES)	inhibition [1] [%]	inhibition [2] [%]	inhibition [3] [%]	inhibition [4] [%]	inhibition [5] [%]	inhibition [6] [%]	inhibition [7] [%]	inhibition [8] [%]	inhibition [9] [%]	inhibition [10] [%]	inhibition [11] [%]	inhibition [12] [%]	inhibition [13] [%]	inhibition [14] [%]	inhibition [15] [%]	inhibition [16] [%]	inhibition [17] [%]	inhibition [18] [%]	inhibition [19] [%]	inhibition [20] [%]
Nc1nc(-c2ccc(F)cc2)c(-c2ccc3ncccc3n2)s1	51.9	8.64	41.8	0.69	4.97	2.78	4.3	2.61	3.14	0.86	2.11	4.08	5.66	3.54	7.04	1.7	3.18	1.93	3.03	1.18
Cc1cccc(Nc2ncc(-c3ccccc3)o2)c1	3.61	2.84	4.5	5.35	11.3	6.06	10.7	11.3	12	1.64	4.38	2.08	3.95	2.35	2.99	0.91	3.43	2.17	2.67	1.32
CCn1c(-c2nonc2N)nc2c(C#CC(C)(C)O)nc(OC[C@H](N)c3ccccc3)cc21	25.6	5.89	28.6	23.8	71.3	56.9	78.8	84.2	87.1	2.85	24.7	9.12	51.3	3.36	12.8	1.74	14.5	3.19	10.7	1.53
COc1cc(/C=N/Nc2ncnc3[nH]ncc23)ccc1O	3.63	2.22	3.16	3.83	14.8	13.5	55	1.69	3.71	1.5	5.67	4.64	13.9	1.89	11.3	2.74	11.7	1.62	9.77	2.97
COC(=O)Nc1nc2ccc(Oc3ccc(NC(=O)Nc4cccc(Cl)c4)cc3)cc2[nH]1	2.04	0.95	3.39	0.03	-0.55	0.27	-0.85	0.22	-1.01	0.69	6.4	2.53	5.68	-0.78	0.39	0.65	1.37	0.54	0.67	-0.53
O=C(O[C@H]1CN[C@H](C#Cc2cc3ncnc(Nc4ccc(Cc5ccccc5)cc4)c3s2)C1)N1CCOCC1	1.56	1.99	1.5	3.46	3.85	4.54	3.68	3.27	3.94	2.02	1.88	1.88	2.51	1.51	1.3	1.48	1.79	2.02	3	1.78
